Cycloheximide cs: counter-screen hit for Shiga toxin inhibitors, cycloheximide; cell reporter, cycloheximide protein synthesis inhibition counterscreen; max response, %; 12% of 300,000 active; in the data active means max response mostly above about 13%, no sharp cut-off; inactive means mostly below about 14%; further: read at 38.3 µM for the half of the compounds with a filed dose
FBPA Giardia inh: inhibitors of Giardia lamblia fructose-1,6-bisphosphate aldolase; 0.71% of 290,000 active; purified Giardia FBPA; A8B2U2; AID 2451; Potency, µM (top dose mostly 59.6 µM), most hits filed as inhibitors; further: nearly all actives have a fitted effect of over 55% in size
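40 nM FBPA preincubated 10 min at RT with compound (up to 57.5 uM final), then substrate plus GAPDH/TPI/NAD/arsenate coupling and diaphorase/resazurin added. Fluorescence read after 20 min at RT, 525/598 nm.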
LmPK inh: inhibitors of Leishmania mexicana pyruvate kinase; Potency, µM (titrated, usually from 57.5 µM), hits mostly inhibitors; purified LmPK, Kinase-Glo ATP luminescence, 1 h; 0.37% of 290,000 active; Q27686; AID 1721
Target sequence (Q27686 whole entry, looked up): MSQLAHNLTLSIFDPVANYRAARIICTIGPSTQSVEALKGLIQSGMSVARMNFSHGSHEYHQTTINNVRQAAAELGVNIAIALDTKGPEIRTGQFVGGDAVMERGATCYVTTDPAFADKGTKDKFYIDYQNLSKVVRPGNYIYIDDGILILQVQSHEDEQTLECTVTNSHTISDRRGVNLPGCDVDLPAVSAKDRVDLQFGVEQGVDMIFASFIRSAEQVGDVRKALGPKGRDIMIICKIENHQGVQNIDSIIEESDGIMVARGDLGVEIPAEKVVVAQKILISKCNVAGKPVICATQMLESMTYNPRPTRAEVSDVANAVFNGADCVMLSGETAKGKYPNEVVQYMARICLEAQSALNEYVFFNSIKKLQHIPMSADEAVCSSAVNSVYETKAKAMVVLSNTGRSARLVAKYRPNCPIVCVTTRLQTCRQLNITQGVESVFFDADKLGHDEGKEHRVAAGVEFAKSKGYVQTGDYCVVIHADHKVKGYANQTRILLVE
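In 50 mM imidazole pH 7.2 with 7 mM MgCl2, LmPK (0.1 nM) turned over PEP (0.5 mM) and ADP (0.1 mM) for 1 h at room temperature. Luciferase read-out of ATP.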
RE007 growth inh: less growth of the S. pombe RE007 Vpr strain | S. pombe RE007 Vpr strain, BacTiter-Glo ATP luminescence, 24 h | Potency, µM (top dose mostly 92.2 µM), most hits filed as inhibitors | 0.21% of 360,000 active; active means well fitted falling curve with a large enough effect; inconclusive means small, poorly fitted or top-dose-only effect; inactive means no such curve, though single readings can be large or run the other way; further: nearly all actives have a fitted effect of over 50% in size
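Fission yeast RE007 carrying one integrated HIV-1 vpr copy, seeded at OD 0.01 in PMG+AL medium with 23 nL pinned compound. Grown 24 h at 30 degrees; viability read by BacTiter-Glo luminescence after 5 min.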
Shiga inhibitor: inhibitors of Shiga toxin in Vero cells | Vero cells, Shiga toxin protein synthesis inhibition reporter | inhibition, % at 38.7 µM | 9.2% of 290,000 active | AID 2315; in the data active means inhibition mostly above about 28%, no sharp cut-off; inactive means mostly below about 43%
TbPYK inhibitor: inhibitors of Trypanosoma brucei pyruvate kinase; Potency, µM (doses to about 76.8 µM), hits mostly inhibitors; 0.12% of 410,000 active; TbPYK enzyme, Kinase-Glo Plus ATP luminescence, 45 min; Q57TT1; further: nearly all actives have a fitted effect of over 50% in size
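Glycolytic pyruvate kinase of T. brucei was incubated with substrate, test compound and 130 uM ADP for 45 minutes at room temperature. Luminescent Kinase-Glo Plus signal was measured after 10 minutes.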
Hits are given with their value; . = inactive; ? = inconclusive; / = no result given; + = active, no number; [ ] = remark or other dose. This excerpt belongs to a sample that is enriched for hits. Unless noted, the call rests on the fitted dose curve; in most records, active means well fitted curve in the direction sought with a large enough effect; inconclusive means small, poorly fitted or top-dose-only effect, or another doubt; inactive means no such curve, though single readings can be large; an effect the other way counts as inactive or inconclusive.

SMILES	Cycloheximide cs	FBPA Giardia inh	LmPK inh	RE007 growth inh	Shiga inhibitor	TbPYK inhibitor
Cc1cc(NCCCN)nc(-c2ccccc2O)n1	25.4	.	.	.	.	.
Cc1ccc(-c2nc(-c3ccc(Cl)cc3)sc2CC(=O)O)c(C)c1	28	.	.	.	.	.
CCc1ccc(NC(=O)C(=O)NCCc2csc(-c3cccc(F)c3)n2)cc1	/	/	/	/	/	.
Cc1onc(-c2ccccc2)c1C(=O)OCCOc1ccccc1F	34	.	.	.	.	.
COCCNC(=S)N1CCN(c2nc3ccccc3s2)CC1	32.1	.	.	.	.	.
CN(C)c1cccc(C(=O)NCc2ccc3c(c2)OCO3)c1	32.5	.	.	.	57.1	.
CN(C)c1ccc(C(=O)/C=C/c2ccc(Br)cc2)cc1	23	.	.	.	58	.
Cc1ccc(NC(=O)C2CC(=O)N(c3ccc4c(c3)OCCO4)C2)cc1S(=O)(=O)N(C)C (stereo not given)	/	/	/	.	/	.
O=C(O)c1cc(NN=C2c3ccccc3-c3ccccc32)ccc1Cl	.	.	.	.	.	.
COc1cc(NC(=S)NC(=O)C(C)C)ccc1NC(=O)c1cc2ccccc2o1	.	.	.	.	.	.
O=C1C(=O)N(Cc2ccc(Cl)c(Cl)c2)c2ccccc21	/	.	/	/	/	/
COC(=O)[C@H](Cc1ccccc1)NC(=O)O[C@@H]1Cc2cc(OC)ccc2O[C@H]1c1cccc(OC)c1	/	.	/	/	/	/
CC(=O)OCC(=O)[C@@]1(OC(C)=O)[C@H](C)C[C@H]2[C@@H]3C[C@H](F)C4=CC(=O)C=C[C@@]4(C)[C@]3(F)[C@H](O)C[C@@]21C	/	.	/	/	/	/
COc1ccc(CNC(=S)NC2CCCCC2)cc1	.	.	.	.	.	.
COc1cccc(NCc2cc(=O)oc3cc(C)c(O)cc23)c1	.	.	.	.	.	.
COC(=O)C1=C(c2ccc3ccccc3c2)C[C@@H]2CC[C@H]1N2C	/	/	/	.	/	.
CCC(Cn1nnc2ccccc2c1=O)NC(=O)Nc1cc(OC)cc(OC)c1 (stereo not given)	/	/	/	/	/	.
O=C(Nc1nc2ccccc2s1)C1=NN(c2ccccc2)C(=O)CC1	20.2	.	.	.	+	.
CC(C)[N+]1(C)C2CCC1CC(OC(=O)C(CO)c1ccccc1)C2 (stereo not given)	/	.	/	/	/	/
O=C(Nc1cccc(F)c1)N1CCCC2(CCN(C(=O)c3csnn3)CC2)C1	/	.	/	/	/	.
CC(C)COc1ccc(C(=O)Nc2ccccc2[N+](=O)[O-])cc1	53	.	.	.	+	.
NS(=O)(=O)c1ccc2nc(NC(=O)c3ccc4c(c3)OCCO4)sc2c1	.	/	.	.	.	.
Cc1cc(C(=O)Nc2cc(C(C)(C)C)on2)c(C)o1	39	.	.	.	.	.
CC(=O)c1ccc(-c2c(C3C4C=CCCC4(C)C(=O)N3Cc3ccccc3)ccc3ccccc23)cc1 (stereo not given)	.	.	/	/	.	/
Cc1cc(C)nc(SCC(=O)c2ccc3c(c2)OCCO3)n1	25.6	.	.	.	.	.
SMILES	Cycloheximide cs	FBPA Giardia inh	LmPK inh	RE007 growth inh	Shiga inhibitor	TbPYK inhibitor
COc1cccc(NC(=O)Nc2ccc(CC(=O)O)cc2)c1	.	.	.	.	.	.
O=C(Nc1ccc(Cn2ccnc2)cc1)c1cccc(C(F)(F)F)c1	.	.	.	.	.	.
COc1ccc(-c2cc3nc4ccccc4n3c(N)c2C#N)cc1	29	.	.	.	56	.
COc1cccc(C(=O)Nc2nnc(C3CCCO3)s2)c1 (stereo not given)	25.3	.	.	.	59.4	.
Nc1ccccc1C(=O)NCCN1CCNC1=O	.	.	.	.	.	.
COc1ccc(CNc2nc(NCc3ccc(OC)cc3)c3ncn(C4CCCCC4)c3n2)cc1	49.5	.	/	/	36.8	/
C=CC1=C2C=C(C3CC3)N(Cc3ccco3)C=C2C(=O)C(C)(OC(=O)c2ccco2)C1=O (stereo not given)	/	.[12.9 µM]	.[11.5 µM]	/	/	/
Cc1ccc(/C=N/NC(=O)c2cccc(NC(=O)c3ccccc3C)c2)o1	.	.	.	.	.	.
O=C(Nc1nc2cc3c(cc2s1)OCO3)c1ccc(N2C(=O)CCC2=O)cc1	.	.	.	.	.	.
COc1ccccc1-c1nnc(SCC(=O)N2CCCC2)o1	.	.	.	.	39.6	.
Cc1cccc(NC(=O)CSc2nc3c(c(=O)[nH]2)CN(Cc2ccc4c(c2)OCO4)CC3)c1C	/	/	/	/	/	.
CC(C(O)c1ccccc1)N(C)CCOC(c1ccccc1)c1ccccc1 (stereo not given)	/	/	/	/	/	.
COc1cccc2cc(-c3csc(-c4ccc(Cl)cc4)n3)c(=O)oc12	/	/	/	/	/	.
Cc1ccc2ncc3c(-c4ccccc4)nn(CC(=O)NC4CCCCC4)c3c2c1	/	/	/	/	/	.
CC(=O)Nc1cccc(OCCCNC(=O)c2ccc(C(C)(C)C)cc2)c1	25	.	.	.	45	.
O=C(Nc1cccc(S(=O)(=O)Nc2ccc(Cl)cc2)c1)c1cc2c(s1)CCCC2	.	.	.	.	.	.
COc1ccc(Nc2nc(NCc3ccco3)nc(N/N=C/c3ccc(O)cc3)n2)cc1	16	.	.	.	70	.
COc1ccc(S(=O)(=O)NCC(c2ccco2)N2CCN(c3ccccc3F)CC2)cc1OC (stereo not given)	/	/	/	/	/	.
Cc1ccc(C)c(-n2c(-c3csc(C)c3)n[nH]c2=S)c1	.	.	7.94µM	.	.	?
O=C(NCC1CCCO1)c1csc2c1CCCC2 (stereo not given)	39.8	.	.	.	.	.
CCCCC(=O)Nc1ccc2c(c1)nc1n2CCSC1	27.4	.	.	.	65.3	.
O=C(N/N=C/c1cn(Cc2ccccc2)c2ccccc12)c1cc(O)cc(O)c1	.	.	.	.	.	.
O=C(Nc1ncc(Cc2cccc(Cl)c2)s1)c1cccs1	53.5	/	.	?	126.5	.
Cc1cc(/C=C\c2ccccc2)nc2ccccc12	30	.	.	?	120	.
O=C(NCCc1ccc2c(c1)OCCO2)c1ccccc1F	69.7	.	.	.	91.4	.
SMILES	Cycloheximide cs	FBPA Giardia inh	LmPK inh	RE007 growth inh	Shiga inhibitor	TbPYK inhibitor
Cc1cccc(NC(=O)c2ccc3c(c2)CCN3S(C)(=O)=O)c1	29.1	.	.	.	47.1	.
CCOC(=O)c1ccccc1NC(=O)CSc1nc2ncccc2[nH]1	/	/	/	/	/	.
CCOc1ccc(OCCCC(=O)N2CCN(S(=O)(=O)c3ccc(Cl)cc3)CC2)cc1	/	/	/	.	/	?
CC1CCN(C(=O)c2ccc3ccccc3c2)CC1	39	.	.	.	52	.
O=C(c1cc(-c2ccc(Cl)cc2Cl)on1)N1CCCC1	23	.	.	.	89	.
O=C(COCCOCCOCC(=O)Nc1c(I)cc(I)c(C(=O)O)c1I)Nc1c(I)cc(I)c(C(=O)O)c1I	/	/	/	/	/	.

Screening data: PubChem BioAssay, National Center for Advancing Translational Sciences (NCATS)
